# Test results published in PubChem BioAssay (NCI).
# Where “and” joins values, the source holds several entries; their conditions need not be identical. Equal values may be shown once. Compounds without any hit were thinned out: in the full panel of roughly 79,000, 15% have a hit. A structure can be active in one record and inactive in another. Calls of active or inactive are those of the source. Rule as the data show it: active = growth inhibition above about 70%; inactive = the rest.
# Key:
# [1] = NCI Yeast Anticancer Drug Screen. Data for the rad50 strain (AID 155);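 also: 0% = growth of vehicle-only cultures of the same strain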; settings: S. cerevisiae rad50 strain growth inhibition, stronger effect = higher value
# Summary of the method: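 Genetically altered yeast (DNA repair pathway); compound treatment; growth inhibition vs vehicle ctrl.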
# [2] = NCI Yeast Anticancer Drug Screen. Data for the mec2-1 strain (AID 157); settings: S. cerevisiae mec2-1 strain, stronger effect = higher value
# Summary of the method: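 Compounds were applied to mec2-1 yeast cells. Their growth was then compared with that of vehicle-treated cultures to give growth inhibition.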
# [3] = NCI Yeast Anticancer Drug Screen. Data for the sgs1 mgt1 strain (AID 161);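 also: 0% = growth of cultures given vehicle only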; settings: S. cerevisiae sgs1 mgt1 strain, stronger effect = higher value
# Summary of the method: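 Compounds are added to genetically altered yeast, and growth is compared with cultures given vehicle alone to give percent inhibition.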
# [4] = NCI Yeast Anticancer Drug Screen. Data for the cln2 rad14 strain (AID 165);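 also: 0% = growth equal to vehicle treated cultures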; settings: S. cerevisiae cln2 rad14 strain, stronger effect = higher value
# Summary of the method: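 Strain: cln2 rad14 yeast, altered in cell cycle control and DNA damage repair. Read-out: growth inhibition vs vehicle.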
# [5] = NCI Yeast Anticancer Drug Screen. Data for the bub3 strain (AID 167); settings: S. cerevisiae bub3 mutant strain, stronger effect = higher value
# Summary of the method: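 Yeast carrying a defined mutation is treated with each compound, and growth is compared with that of vehicle-exposed cells to give inhibition.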
# [6] = NCI Yeast Anticancer Drug Screen. Data for the mlh1 rad18 strain (AID 175); settings: S. cerevisiae mlh1 rad18 strain growth inhibition, stronger effect = higher value
# Summary of the method: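 A repair-deficient yeast strain is exposed to test compound, and growth is scored relative to vehicle-treated controls.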
# [7] = at 5.0 µM (retest, dose inferred, filed as 0.5)
# [8] = at 50.0 µM (retest, dose inferred, filed as 5.0)
SMILES,"growth inhibition [1, 7]","growth inhibition [1, 8]",growth inhibition ([1]; at 50.0 µM),"growth inhibition [2, 7]","growth inhibition [2, 8]",growth inhibition ([2]; at 50.0 µM),"growth inhibition [3, 7]","growth inhibition [3, 8]",growth inhibition ([3]; at 50.0 µM),"growth inhibition [4, 7]","growth inhibition [4, 8]",growth inhibition ([4]; at 50.0 µM),"growth inhibition [5, 7]","growth inhibition [5, 8]",growth inhibition ([5]; at 50.0 µM),"growth inhibition [6, 7]","growth inhibition [6, 8]",growth inhibition ([6]; at 50.0 µM)
C[CH2][Sn]([Cl])([Cl])[CH2]C,20% (inactive) and 26% (inactive),58% (inactive) and 79% (active),70.3% (active) and 68.2% (inactive),10% (inactive) and 16% (inactive),75% (active) and 85% (active),53.3% (inactive) and 77.2% (active),12% (inactive) and 21% (inactive),50% (inactive) and 68% (inactive),55.9% (inactive) and 44.2% (inactive),2% (inactive) and 31% (inactive),42% (inactive) and 35% (inactive),53.9% (inactive) and 48.2% (inactive),17% (inactive) and 11% (inactive),69% (inactive) and 58% (inactive),48.5% (inactive) and 41.8% (inactive),19% (inactive) and 30% (inactive),45% (inactive) and 81% (active),33.9% (inactive) and 23.1% (inactive)
O=C1NC(=S)NC(=O)C1=C/C=C/c1ccccc1,33% (inactive),40% (inactive),73% (active),40% (inactive),32% (inactive),46.6% (inactive),4% (inactive),89% (active),79.7% (active),44% (inactive),89% (active),31.8% (inactive),26% (inactive),84% (active),73.7% (active),29% (inactive),33% (inactive),69.7% (inactive)
CCC[CH2][Sn]1([CH2]CCC)[S]CC[N]1S(=O)(=O)c1ccc(C)cc1,79% (active),98% (active),91.8% (active),85% (active),99% (active),94% (active),77% (active),99% (active),92.6% (active),62% (inactive),97% (active),91.5% (active),88% (active),98% (active),92.3% (active),88% (active),97% (active),92% (active)
O=[N+]([O-])c1cc([N+](=O)[O-])c(Cl)cc1F,99% (active),99% (active),81% (active),99% (active),99% (active),59.7% (inactive),99% (active),99% (active),78.2% (active),98% (active),99% (active),-3.25% (inactive),99% (active),99% (active),87.5% (active),99% (active),99% (active),98.6% (active)
O=C(O)c1cc[c]([Hg])cc1,-1% (inactive),5% (inactive),38.4% (inactive),-2% (inactive),3% (inactive),25.6% (inactive),1% (inactive),5% (inactive),36% (inactive),-3% (inactive),-4% (inactive),2.65% (inactive),0% (inactive),-7% (inactive),-5.4% (inactive),1% (inactive),3% (inactive),38.2% (inactive)
O=[N+]([O-])C(Br)(Br)CCC(Br)(Br)[N+](=O)[O-],99% (active),99% (active),99.5% (active),99% (active),100% (active),99.8% (active),99% (active),99% (active),52.4% (inactive),100% (active),99% (active),81.3% (active),100% (active),100% (active),99.7% (active),99% (active),99% (active),99.5% (active)
CC(C)(C)C(Br)C(=O)NC(N)=O (configuration not stated),1% (inactive),-6% (inactive),-8% (inactive),-4% (inactive),3% (inactive),-0.45% (inactive),12% (inactive),-7% (inactive),-19.4% (inactive),-6% (inactive),2% (inactive),82.2% (active),-3% (inactive),-3% (inactive),-12% (inactive),-2% (inactive),-8% (inactive),16.3% (inactive)
COc1cc(C=Nc2cc(Br)c(OC)c(Br)c2)ccc1N(CCCl)CCCl,1% (inactive),73% (active),84.5% (active),-12% (inactive),79% (active),31.4% (inactive),-1% (inactive),45% (inactive),76.2% (active),1% (inactive),46% (inactive),55.7% (inactive),-8% (inactive),-3% (inactive),-1.45% (inactive),54% (inactive),95% (active),83.2% (active)
COc1ccc(Br)cc1/C=C/[N+](=O)[O-],90% (active),99% (active),99.3% (active),90% (active),99% (active),99.2% (active),91% (active),99% (active),99.4% (active),83% (active),99% (active),77.8% (active),92% (active),99% (active),96.1% (active),92% (active),99% (active),98.7% (active)
